Bioassay records (PubChem)
In the library only some 15% were active in any assay of this set; here they are far more common.
DT40 TDP1 no CPT: qHTS for Inhibitors of human tyrosyl-DNA phosphodiesterase 1 (TDP1): qHTS in cells in absence of CPT; DT40 Tdp1-/- hTDP1 cells, no CPT, ATP luminescence, 48 h; Potency, µM (series often up to 46.2 µM), most hits filed as inhibitors; 420,000 tested, 15% active; AID 686978, 2013; note: nearly all actives have a fitted effect of over 55% in size
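Seeded 400 DT40-hTDP1 cells/well (vehicle DMSO, no 20 nM CPT); pinned compounds; ≥48 hr at 37 °C; CellTiter-Glo luminescence as viability measure.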
TDP1 cell CPT: DT40-hTDP1 cell growth loss with CPT; Potency, µM (doses to about 46.2 µM), actives largely listed as inhibitors; 420,000 tested, 12% active; chicken DT40 Tdp1-/-;hTDP1 cells + 20 nM CPT, ATP luminescence, 48 h; note: nearly all actives have a fitted effect of over 55% in size
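Cell growth measured by CellTiter-Glo luminescence after a minimum 48 h, 37 C compound exposure with 20 nM CPT in Tdp1-knockout DT40 cells stably expressing hTDP1, seeded 400/well; qHTS titration format.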
12-LOX inh: inhibitors of human 12S-lipoxygenase ALOX12 | P18054 | purified 12hLO, xylenol orange hydroperoxide absorbance | Potency, µM (doses to about 108 µM), usual class: inhibitors | 580,000 tested, 1.1% active | AID 1671190
Target sequence (P18054 whole entry, looked up): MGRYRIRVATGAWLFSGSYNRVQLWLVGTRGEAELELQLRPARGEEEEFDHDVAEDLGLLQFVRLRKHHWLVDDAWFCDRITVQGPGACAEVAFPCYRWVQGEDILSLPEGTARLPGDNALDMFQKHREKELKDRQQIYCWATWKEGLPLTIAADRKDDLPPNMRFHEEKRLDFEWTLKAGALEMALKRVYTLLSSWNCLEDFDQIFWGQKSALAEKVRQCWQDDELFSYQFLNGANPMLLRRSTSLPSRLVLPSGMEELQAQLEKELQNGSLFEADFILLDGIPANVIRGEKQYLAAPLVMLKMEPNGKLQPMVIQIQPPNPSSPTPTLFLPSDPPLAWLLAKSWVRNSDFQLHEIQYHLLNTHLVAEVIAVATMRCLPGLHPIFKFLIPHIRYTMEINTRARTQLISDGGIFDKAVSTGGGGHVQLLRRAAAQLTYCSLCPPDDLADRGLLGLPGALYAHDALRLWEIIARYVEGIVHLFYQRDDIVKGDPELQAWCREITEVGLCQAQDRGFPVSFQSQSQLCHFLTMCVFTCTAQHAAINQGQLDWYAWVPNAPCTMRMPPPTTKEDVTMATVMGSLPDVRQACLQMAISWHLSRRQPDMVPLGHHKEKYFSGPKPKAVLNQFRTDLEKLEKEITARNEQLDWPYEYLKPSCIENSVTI
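Purified human 12hLO at 150 nM in 25 mM Hepes, 0.01% Triton X-100, pH 7.0, preincubated 15 min at room temperature with compound. Reaction started with 40 uM arachidonic acid, 30 min at room temperature. Hydroperoxide measured by Fe-xylenol orange, 573/405 nm absorbance ratio.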
RORgamma inh: ROR gamma (mouse) transcription inhibition | P51450 | Potency, µM (titrated, usually from 53.6 µM), most hits filed as inhibitors | Drosophila S2 Gal4-RORgamma UAS-luciferase reporter, 20 h | 310,000 tested, 5.4% active; note: nearly all actives have a fitted effect of over 60% in size
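Compounds are pin-transferred onto Drosophila Schneider cells expressing a copper-inducible Gal4–ROR gamma transactivation domain fusion. After 1 hr, copper sulfate is added to 700 uM final; luciferase is read 20 hr later.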
ELG1 DNA repair: inhibitors of ELG1-dependent DNA repair in HEK293T cells | HEK293T ELG1-luciferase reporter, luminescence, 16 h; DNA damage induced by 5-fluorouridine | Potency, µM (titrated, usually from 46.1 µM), actives largely listed as inhibitors | 330,000 tested, 2.3% active | AID 504467; note: nearly all actives have a fitted effect of over 55% in size
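Luminescence from the luciferase reporter, measured 30 min after ONE-Glo reagent at room temperature, was the read-out. Beforehand, 2,000 cells per well were exposed for 16 hr at 37 °C to 5-fluorouridine together with compound or vehicle.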
Gal4-VP16 FLuc: inhibits Gal4-VP16 luciferase reporter, ROR gamma counter-screen. Drosophila S2 Gal4-VP16 UAS-luciferase, luminescence, 20 h. Potency, µM (highest dose often 53.6 µM), usual class: inhibitors. 310,000 tested, 3.5% active. AID 2546;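 note: Gal4-VP16 expression switched on by copper sulfate through the metallothionein promoter; nearly all actives have a fitted effect of over 50% in size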
A number is an active result; - = inactive; ? = inconclusive; . = no result given; ! = a repeat was not active. Calls come from the whole dose curve; as a rule, active = well fitted curve in the direction sought with a large enough effect; inconclusive = small, poorly fitted or top-dose-only effect, or another doubt; inactive = no such curve, though single readings can be large; an effect the other way counts as inactive or inconclusive.

SMILES	DT40 TDP1 no CPT	TDP1 cell CPT	12-LOX inh	RORgamma inh	ELG1 DNA repair	Gal4-VP16 FLuc
COc1cccc(/C=N/NC(=O)c2[nH]nc3c2CCc2ccccc2-3)c1	4.1µM	4.1µM	-	-	?	-
Cc1noc(-c2ccc(C(F)(F)F)cc2)c1NC(=O)Nc1ccc(Cl)cc1	3.7µM	4.6µM	-	?	?	?
Cn1cc(C#N)cc1C(=O)N1CCC2(CCC(=O)N(CCc3cnc[nH]3)C2)CC1	.	.	-	.	.	.
COc1ccc(/C=N/NC(=O)c2[nH]c(C)c(C(=O)N/N=C/c3ccc(OC)cc3)c2C)cc1	?	?	-	-	21µM	-
CCO[C@@H]1OC(C(=O)NCc2ccccc2)=C[C@H](c2cn(C(C)=O)c3ccccc23)[C@H]1CCCO	18.4µM	?	?	-	-	-
Cc1cc(C(=O)CSc2nnc3ccccn23)c(C)n1-c1ccccc1	23µM	?	-	5µM	?	2.8µM
CC1Sc2ccc(S(=O)(=O)NCCc3ccccc3)cc2NC1=O (configuration not stated)	23µM	21µM	-	-	-	-
Nc1c(N(CCC2=CCCCC2)C(=O)COc2ccc(F)cc2Cl)c(=O)[nH]c(=O)n1Cc1ccccc1	6.5µM	5.8µM	-	.	.	.
Cn1c(-c2sc(=S)n(-c3ccccc3)c2N)nc2ccccc21	-	-	-	7.9µM	-	-
Fc1ccc(Nc2nc(NCc3ccco3)c3ccccc3n2)cc1	6.5µM	9.2µM	-	?	23µM	?
Cc1nc2ccccc2n2c(-c3ccccc3)c3c(=O)n(C)c(=O)n(C)c3c12	15µM	?	-	-	-	-
COC(=O)[C@]12CCCCC=C1N(CCC1=CCCCC1)C(=O)[C@H](CC(=O)NCCc1ccccc1OC)C2	?	16µM	-	.	.	.
Cc1cccc(OCC(=O)NC(=S)Nc2ccccc2N2CCOCC2)c1C	-	-	-	-	-	-
Cc1ccsc1CN(C)C(=O)C(NC(=O)c1cccc(S(=O)(=O)N2CCOCC2)c1)C(C)C (configuration not stated)	?	11.6µM	-	.	-	.
Cc1ccc(-c2noc(-c3cccnc3NC(C)c3ccccc3)n2)cc1 (configuration not stated)	.	.	-	.	.	.
COc1nc(-c2ccccc2)cc(-c2ccc(OC)c(OC)c2)n1	20.6µM	?	-	-	?	-
S=c1nc(C23CC4CC(CC(C4)C2)C3)[nH][nH]1	-	-	?	-	-	-
Cc1ccc(NC(=S)N2CCc3[nH]c4ccccc4c3C2)cc1	?	-	-	6.31µM	-	-
O=C(Nc1ccc(Cl)cn1)C1CCCN1S(=O)(=O)c1ccccc1 (configuration not stated)	12µM	21µM	-	-	?	-
COc1ccc(-c2nc3cc(NC(=O)Cc4ccc(OC)c(OC)c4)ccc3o2)cc1	?	?	-	?	?	?
CCOC(=O)Cc1csc(NC(=O)c2cc3c(s2)CCCC3)n1	?	?	-	-	-	-
COc1cccc(C2C(C(=O)c3cc4ccccc4o3)=C(O)C(=O)N2c2cc(C)on2)c1 (configuration not stated)	-	-	?	-	-	-
COC(=O)c1cn([C@H]2CO[C@H]3[C@@H]2OC[C@@H]3NCCCc2ccccc2)nn1	.	.	-	.	.	.
CCCCNC(=O)c1ccc(C)c(NC(=O)c2ccccc2)c1	.	.	-	.	.	.
CN(C)/C=C(\C(=O)c1ccccc1)c1nnnn1-c1ccccc1	-	-	-	-	-	-
SMILES	DT40 TDP1 no CPT	TDP1 cell CPT	12-LOX inh	RORgamma inh	ELG1 DNA repair	Gal4-VP16 FLuc
COc1ccc(S(=O)(=O)N2CCOCC2)cc1NC(=O)c1ccc(S(=O)(=O)N2CCCCC2)cc1	?	12µM	-	.	.	.
CC(=O)c1cccc(CN(C)CC2CCCN(CCc3ccccc3C)C2)c1 (configuration not stated)	?	16.4µM	-	-	-	-
CN1c2cc(C(=O)Nc3cccc(C(F)(F)F)c3)ccc2C(=O)N2CCCC21 (configuration not stated)	.	.	-	.	.	.
CN(C)c1ccc(-c2n[nH]c(=S)n2-c2ccccc2)cc1	-	-	?	2.2µM	-	?
Cc1ccc(C(=O)NC(=S)NNC(=O)c2ccc([N+](=O)[O-])cc2)cc1	14.6µM	?	?	?	-	11.2µM
COc1ccccc1NC(=O)COC(=O)CN1C(=O)C(=O)c2ccccc21	?	8.2µM	-	-	-	-
O=C(c1ccc(F)c(F)c1)N1CCC(n2cc(-c3nc(-c4ccccc4)no3)nn2)CC1	.	.	-	.	.	.
O=C(CCC1N=C2c3ccccc3N=C(SCC(=O)Nc3ccc(F)cc3)N2C1=O)NCc1ccco1 (configuration not stated)	?	-	-	.	.	.
CCC(=O)N1CCCc2cc(S(=O)(=O)N3CCC(C(=O)Nc4ccc(F)c(F)c4)CC3)ccc21	12µM	-	-	.	.	.
COc1cccc(/C=N/NC(=S)Nc2cccc(C(=O)O)c2)c1	-	-	?	10µM	?	-
O=C(NC1CCC(=O)N(CCOc2ccccc2)CC1)OCc1ccccc1 (configuration not stated)	11µM!	?	-	-	-	-
CC(C)(C)C(=O)c1c(N)[nH]c(C(=O)c2ccccc2)c1-c1ccc(C(F)(F)F)cc1	23µM	?	-	.	.	.
CC(=O)c1c2c3c(c(Br)ccc3n(C)c1=O)C(=O)c1ccccc1-2	23µM	?	-	-	-	-
CC(C)C[C@@H]1N[C@H](C(=O)NCc2ccc(C#N)cc2)Cc2c[nH]c3cccc1c23	.	.	-	.	.	.
Cn1c(Cn2ccnc2)nnc1C1CCCN(C(=O)c2ccc(CO)o2)C1 (configuration not stated)	.	.	-	.	.	.
O=C1NCCCCCN(C(=O)c2nccc3ccccc23)[C@H]2CCC[C@@H]12	.	.	-	.	.	.
COC(=O)C[C@H]1c2cc(C(F)(F)F)ccc2S(=O)(=O)N1C1CCCC1	?	23µM	-	.	.	.
Cc1ccc(C(=O)Nc2ccc3nc(SCC(=O)N4CCc5ccccc54)sc3c2)cc1	?	?	-	.	.	.
COCCOCCCNC(=O)CCNC(=O)c1ccc(C(C)(C)C)cc1	.	.	-	.	.	.
Cc1ccccc1NC(=O)c1c(C)[nH]c(=S)c(C#N)c1-c1ccco1	-	-	-	?	-	-
O=C(Nc1ccccc1Cl)c1cnccn1	-	-	-	-	?	?
O=C(NCCc1ccccc1Cl)c1ccc2nc3ccccc3c(=O)n2c1	?	15µM	-	-	?	-
Cc1ccc(/C(N)=N/OC(=O)c2cccs2)cc1	21µM	23µM	-	?	?	?
CCOc1ccccc1C1NC(=O)N(CC(=O)Nc2ccccc2C)C2=C1C(=O)OC2 (configuration not stated)	.	.	-	.	.	.
